Test results: PubChem BioAssay AID1159580 (chemical genetic matrix, 2015)
Values joined by “and” are separate entries in the source; they are usually repeats but may differ in a detail not shown here. Equal values may be shown once. The whole screen tested about 5,500 compounds, of which about 2,000 (36%) were called active. About 18% were inconclusive and are not listed. No stated cut-off is given here; in the data, active means normalized growth mostly below about 0.91 (no sharp cut-off); inconclusive means no clear call, values can overlap the other calls; inactive means mostly above about 0.92. The list shows a part of the results.

Experiment: chemical genetic growth profiling, strain panel (AID 1159580);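 further: tested at 20 µM; growth read once vehicle control cultures reached saturation at 30 °C; 1 = growth at the plate median or of vehicle wells; lower values mean less growth of the strain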
Details: S. cerevisiae deletion strains, growth OD

Measured: normalized growth

COc1cc2c(cc1OC)Cc1cc(OC)c(OC)cc1Cc1cc(OC)c(OC)cc1C2
inactive: locus YAL021C, strain ccr4, hits give low values 1.03 | locus YAL026C, strain drs2, hits give low values 1.04 | locus YAL030W, strain snc1, hits give low values 1.03 | locus YBL061C, strain skt5, hits give low values 1.03 | locus YBR009C, strain hhf1, hits give low values 1.03 | locus YBR021W, strain FUR4, hits give low values 1.02 | locus YBR023C, strain chs3, hits give low values 1.03 | locus YBR171W, strain sec66, hits give low values 1.05 | locus YBR229C, strain ROT2, hits give low values 1.02 | locus YBR231C, strain swc5, hits give low values 1.04 | locus YBR279W, strain paf1, hits give low values 1.02 | locus YCL011C, strain gbp2, hits give low values 1.04 | locus YCL016C, strain dcc1, hits give low values 1.03 | locus YCL029C, strain bik1, hits give low values 1.02 | locus YCL061C, strain MRC1, hits give low values 1.02 | locus YCL069W, strain vba3, hits give low values 1.02 | locus YCR088W, strain abp1, hits give low values 1.02 | locus YDL005C, strain med2, hits give low values 1.03 | locus YDL035C, strain GPR1, hits give low values 1.01 | locus YDL040C, strain nat1, hits give low values 1.05 | locus YDL074C, strain BRE1, hits give low values 1.03 | locus YDL101C, strain DUN1, hits give low values 1.02 | locus YDL134C, strain PPH21, hits give low values 1.02 | locus YDL185W, strain tfp1, hits give low values 1.02 | locus YDL192W, strain arf1, hits give low values 1.05 | locus YDR001C, strain nth1, hits give low values 1.02 | locus YDR069C, strain doa4, hits give low values 1.04 | locus YDR101C, strain arx1, hits give low values 1.07 | locus YDR137W, strain rgp1, hits give low values 1.08 | locus YDR150W, strain NUM1, hits give low values 0.978 | locus YDR159W, strain sac3, hits give low values 1.05 | locus YDR162C, strain NBP2, hits give low values 1.03 | locus YDR195W, strain ref2 1.01 | locus YDR297W, strain sur2, hits give low values 1.03 | locus YDR318W, strain mcm21, hits give low values 1.02 | locus YDR334W, strain swr1, hits give low values 1.02 | locus YDR335W, strain msn5, hits give low values 1.03 | locus YDR388W, hits give low values 1.03 | locus YDR392W, strain spt3, hits give low values 0.993 | locus YDR502C, strain sam2, hits give low values 1.03 | locus YEL003W, strain gim4, hits give low values 1.04 | locus YEL037C, strain rad23, hits give low values 1.02 | locus YEL061C, strain CIN8 (second series), hits give low values 1.03 | locus YEL061C, strain CIN8, hits give low values 1.01 | locus YER015W, strain faa2, hits give low values 1.03 | locus YER016W, strain bim1, hits give low values 1.02 | locus YER110C, hits give low values 1.03 | locus YER111C, strain swi4, hits give low values 1.03 | locus YER155C, strain BEM2 (second series), hits give low values 1.03 | locus YER155C, strain BEM2, hits give low values 1.01 | locus YER167W, strain BCK2, hits give low values 1.01 | locus YFR010W, strain ubp6, hits give low values 1.05 | locus YGL078C, strain dbp3, hits give low values 1.03 | locus YGL086W, strain mad1, hits give low values 0.979 | locus YGL167C, strain pmr1, hits give low values 1.04 | locus YGL173C, strain kem1, hits give low values 1.04 | locus YGL227W, strain vid30, hits give low values 1.04 | locus YGL240W, strain doc1, hits give low values 1.03 | locus YGL248W, strain PDE1, hits give low values 1.02 | locus YGL253W, strain hxk2, hits give low values 1.02 | locus YGR078C, strain PAC10, hits give low values 1.02 | locus YGR135W, strain pre9, hits give low values 1.06 | locus YGR252W, strain gcn5, hits give low values 1.05 | locus YHR013C, strain ard1, hits give low values 1.05 | locus YHR027C, strain rpn1, hits give low values 1.04 | locus YHR030C, strain SLT2, hits give low values 1.01 and 1.02 | locus YHR079C, strain IRE1 (second series), hits give low values 1.02 | locus YHR079C, strain IRE1, hits give low values 1.06 | locus YHR094C, strain hxt1, hits give low values 1.03 | locus YHR129C, strain ARP1, hits give low values 1.01 | locus YHR142W, strain chs7, hits give low values 1.03 | locus YHR200W, strain rpn10, hits give low values 1.03 | locus YIL066C, strain RNR3, hits give low values 1.01 | locus YIL073C, strain SPO22, hits give low values 1.04 | locus YIL125W, strain kgd1, hits give low values 1.04 | locus YIR030C, strain dcg1, hits give low values 1.02 | locus YJL092W, strain hpr5, hits give low values 1.03 | locus YJL095W, strain BCK1 (second series), hits give low values 1.02 | locus YJL095W, strain BCK1, hits give low values 1.02 and 1.03 | locus YJL115W, strain asf1, hits give low values 1.04 | locus YJL129C, strain trk1, hits give low values 1.05 | locus YJL134W, strain LCB3, hits give low values 0.998 | locus YJL154C, strain vps35, hits give low values 1.01 | locus YJL164C, strain tpk1, hits give low values 1 | locus YJL166W, strain qcr8, hits give low values 1.03 | locus YJL168C, strain set2, hits give low values 1.03 | locus YJL187C, strain SWE1 (second series), hits give low values 1.03 | locus YJL187C, strain SWE1, hits give low values 1.03 | locus YJR043C, strain POL32, hits give low values 1
